# Reference: paper PMC4552634, “A New Set of Chemical Starting Points with Plasmodium falciparum Transmission-Blocking Potential for Antimalarial Drug Discovery” (PLoS ONE, 2015)
# Where two headings read alike, the source gives them in different places. Out of some 13,000 compounds screened, about 3,200 (25%) showed an effect of 50% or more. Some of the results follow.
# System: P. falciparum stage V gametocytes
# Parameters: BacTiter-Glo ATP luminescence viability of purified stage V gametocytes in 384-well plates, per cent inhibition versus DMSO
# Details: 48 h, 5 µM, inhibitor
structure (smiles),measurement,setting,value
C=C[C@]1(C)C[C@@H](OC(=O)NC(=O)C2CCN(C(=O)CSc3ccccc3)CC2)[C@]2(C)[C@H](C)CC[C@]3(CCC(=O)[C@H]32)[C@@H](C)[C@@H]1O [TCMDC-139971],% Inhibition,,14.26%
COc1cc(CN2CCN(c3ccnc(N(C)C4CCN(C)CC4)n3)CC2)cc(Cl)c1O [TCMDC-125096],% Inhibition,,-14.35%
N#Cc1ccc2c(c1)CCN(CCC1CCC(NC(=O)/C=C/c3ccc(Cl)c(Cl)c3)CC1)CC2 (stereo not drawn) [TCMDC-139792],% Inhibition,,-12.21%
COc1ccc(-c2nnc(Sc3ccc(C#N)c([N+](=O)[O-])c3)n2CC(C)C)cc1 [TCMDC-135584],% Inhibition,,36.77%
CCn1c(-c2nonc2N)nc2c(-c3cccc(NC(=O)Nc4cccc(Cl)c4)c3)ncc(OCCCN)c21 [TCMDC-136193],% Inhibition,,104.3%
COc1ccc2nccc([C@@H](O)CN3CCC(NCc4nc5cc(F)c(F)cc5[nH]4)CC3)c2c1 [TCMDC-140665],% Inhibition,,66.97%
Cc1cccc2[nH]c(-c3cccc(-c4cccc(NC(=O)CNC(=O)c5ccc(O)cc5)c4)c3)nc12 [TCMDC-136818],% Inhibition,,-5.376%
CC[C@H]1CN2CC[C@H]1C[C@H]2[C@H](O)c1cc(-c2ccc(OC(F)(F)F)cc2)nc2ccc(OC)cc12 [TCMDC-141214],% Inhibition,,67.8%
COc1ccc(C[C@H](N)C(=O)N[C@H]2[C@@H](O)[C@H](n3cnc4c(N(C)C)ncnc43)O[C@@H]2CO)cc1 [TCMDC-123927],% Inhibition,% Inhibition,96.23%
COc1ccc2nccc([C@@H](O)CN3CCC(NCc4cc5sccc5nc4C(F)(F)F)CC3)c2c1 [TCMDC-141152],% Inhibition,,4.239%
COc1cc(NC(=O)Nc2ccnc3ccccc23)cc(OC)c1 [TCMDC-139446],% Inhibition,,84.12%
CCn1c(-c2nonc2N)nc2c(-c3ccccc3)ncc(OCCCNCCCN3CCOCC3)c21 [TCMDC-135858],% Inhibition,,109%
CCOC(=O)NOC(C(=O)O)c1ccccc1 (stereo not shown) [TCMDC-131406],% Inhibition,,-4.765%
CCCCCCN(CCCCCC)CC(O)c1cc(-c2ccc(Cl)cc2)nc2c(C)cc(C)cc12 (stereo not drawn) [TCMDC-125503],% Inhibition,,-72.43%
Cc1cccc(C(=O)Nc2ccnc(N3CCC(N(C)Cc4cccc(C#N)c4)CC3)c2)c1 [TCMDC-134973],% Inhibition,,-4.566%
Cc1cc2nc(-c3ccc(/C=C/C(=O)NCCCc4ccccc4)cc3)[nH]c2cc1C [TCMDC-140436],% Inhibition,,-5.063%
O=C(c1ccco1)N1CCN(c2nc(-c3ccc(Cl)cc3)nc3ccccc23)CC1 [TCMDC-124753],% Inhibition,,14.1%
N#Cc1ccc(CN2CCC(Oc3ccc(NC(=O)c4ccccc4)cc3Cl)CC2)cc1 [TCMDC-133958],% Inhibition,,11.07%
O=[N+]([O-])c1cc(/C=N/Nc2nc3nonc3nc2Nc2ccc(F)cc2)c(Cl)cc1Cl [TCMDC-124221],% Inhibition,,-26.03%
Clc1ccc(CNc2ccnc(NCCc3coc4ccccc34)n2)c(Cl)c1 [TCMDC-135113],% Inhibition,,37.58%
Cc1cc(C(F)(F)F)n2nc(C(=O)N(Cc3cncn3Cc3ccccc3F)CC3CC3)cc2n1 [TCMDC-132463],% Inhibition,,-10.43%
CCc1c(C(=O)NC2CCC(N3CCC(c4ccccc4C)CC3)CC2)[nH]c2ccc(Br)cc12 (stereo not shown) [TCMDC-133530],% Inhibition,,-72.63%
CN(C)C(=O)n1cnc(S(=O)(=O)N(C)c2ccc(Cl)cc2)n1 [TCMDC-134395],% Inhibition,,5.684%
N#Cc1cc(C(=O)c2cc(Cl)ccc2O)cn(-c2cccc(C(F)(F)F)c2)c1=O [TCMDC-124543],% Inhibition,,16.34%
Cc1ccc2[nH]cc(/C=C/C(=O)NC3CCC(CCN4CCc5ccc(C#N)cc5CC4)CC3)c2c1 (stereo not shown) [TCMDC-139682],% Inhibition,,84.8%
O=C(Nc1cccc(-c2cccc(-c3nc4ccc(C(F)(F)F)cc4[nH]3)c2)c1)Nc1ccc(F)c(F)c1F [TCMDC-133229],% Inhibition,,80.27%
CCOC(=O)c1ccc(NC(=O)Nc2ccc(Cn3ncc(N4CCCNCC4)c(Cl)c3=O)cc2)cc1 [TCMDC-133330],% Inhibition,,-19%
CC(=NNC(=S)NC(c1ccccc1)c1ccccc1)c1ccccn1 [TCMDC-137894],% Inhibition,,-31.88%
O=S(=O)(c1ccccc1Cl)N1CCCCC(c2ccc(C(F)(F)F)cc2)=N1 [TCMDC-134532],% Inhibition,,-26.8%
Cc1cnc(CN(Cc2ccc(-c3ccc(CNCCc4ccc(S(C)(=O)=O)cc4)cn3)cc2)C(=O)c2ccc([N+](=O)[O-])c(C)c2)cn1 [TCMDC-141520],% Inhibition,,64.44%
CCC[C@@H]([C@@H](CC1CCCCC1)C(=O)N[C@H](C(=O)Nc1nccc(N)n1)C(C)(C)C)N(O)C=O [TCMDC-138127],% Inhibition,,6.724%
CCN(CC1CCN(CC2(O)CCOCC2)CC1)c1cc(C)nc(Nc2ccc(Cl)cc2)n1 [TCMDC-133808],% Inhibition,,30.17%
O=C(Nc1ccc(Br)cc1)c1cc(Br)ccc1NS(=O)(=O)c1cc(C(F)(F)F)cc(C(F)(F)F)c1 [TCMDC-139753],% Inhibition,,-9.383%
COc1ccc(C[C@H](N)C(=O)N[C@H]2[C@@H](O)[C@H](n3cnc4c(N(C)C)ncnc43)O[C@@H]2CO)cc1 [TCMDC-123493],% Inhibition,% Inhibition,123.8%
Cc1cc(CNCCCCCCCNCc2ccc(-c3ccccc3)cc2)ccc1O [TCMDC-140415],% Inhibition,,101%
CCOc1ccc(-c2nc(NC(=O)Cc3cccc(OC)c3)sc2C)cc1 [TCMDC-123618],% Inhibition,,-21.09%
CN(C)CCCn1cncc1-c1ccc2ncnc(Nc3ccc(OCc4ccccc4)cc3)c2c1 [TCMDC-138088],% Inhibition,,1.652%
Cc1cc2ncn(-c3ccnc(N4CCN(CCCN5CCCC5)CC4)n3)c2cc1C [TCMDC-136311],% Inhibition,,9.256%
Cc1ccc(CNC(=O)[C@H](CCCN)Nc2nc(Nc3ccccc3)ncc2C)cc1 [TCMDC-134947],% Inhibition,,27.45%
CC1CCC(NCc2ccc3c(CNC4CCC(C)CC4)c(O)ccc3c2O)CC1 (stereo not shown) [TCMDC-137587],% Inhibition,,-63.23%
C=CCNC(CCCCC)c1ccc(OCCOc2ccc(C(CCCCC)NCC=C)cc2)cc1 (stereo not shown) [TCMDC-137483],% Inhibition,,106.6%
CCN(Cc1cccc2ccccc12)c1ccc2nc(N)nc(N)c2c1 [TCMDC-137765],% Inhibition,,-46.6%
CC1(C)CC2CC(C)(CN2C(=O)c2cc(C(C)(C)C)nn2Cc2ccccc2)C1 (stereo not shown) [TCMDC-133777],% Inhibition,,-28.49%
O=C(/C=C/c1ccc(Cl)c(Cl)c1)NCC1CCCC(CN2CCC(c3c[nH]c4ccccc34)CC2)C1 (stereo not drawn) [TCMDC-139490],% Inhibition,,-31.4%
CC(C)N(C(=O)CSc1nc2cc(Cl)ccc2c(=O)n1Cc1ccccc1)C(C)C [TCMDC-123612],% Inhibition,,6.529%
CC(=O)Nc1nc(C(=O)Nc2ccc(-c3ccc(-c4nc5ccccc5[nH]4)cc3)cc2)cs1 [TCMDC-137128],% Inhibition,,-5.634%
